For the test, the target named is T1, E. coli RNase P holoenzyme (M1 P RNA + rnpA protein) (UniProt P0A7Y8).
T1 sequence: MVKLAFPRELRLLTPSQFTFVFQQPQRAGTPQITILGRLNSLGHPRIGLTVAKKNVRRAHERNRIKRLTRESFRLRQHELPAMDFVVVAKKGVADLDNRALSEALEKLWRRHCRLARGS
Nature of the test: relative kcat/Km (krel) vs genomic leader AAAGAU (relative (reference leader = 1)); higher = faster RNase P cleavage. The method, then:
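HTS-Kin: a pool of ptRNA-Met (21C construct) with all 4096 combinations of 5' leader nucleotides N(-6) to N(-1) was processed in vitro by E. coli RNase P (P RNA + rnpA/C5 protein) under multiple-turnover conditions at 37 C, pH 8, 17.5 mM MgCl2. Residual substrate was Illumina-sequenced at several fractions reacted, and relative kcat/Km (krel) was computed by internal competition kinetics, calibrated to the genomic leader (AAAGAU = 1). The listed hexamer is the varied N(-6)..N(-1) leader (DNA letters), and it sits between a fixed 5' stem-loop flank (GCAUGCACGAAAGUGCGUGCUAUGAA) and the mature tRNA-Met starting GGCUACGUAGCUCAGUUGG. Two technical replicates are averaged.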

The mark [1] stands for this setting: fraction of substrate reacted: ~9-10% (9.79% repeat 1, 9.1% repeat 2).
Setting [2] is: fraction of substrate reacted: ~13-16% (15.68% repeat 1, 13.17% repeat 2).
Where [3] appears, read: fraction of substrate reacted: ~26-29% (28.66% repeat 1, 26.4% repeat 2).

± gives the standard deviation of the averaged measurements. In all, about 4,100 sequences were measured (“relative kcat/Km (krel) vs genomic leader AAAGAU”: median about 1.7, highest 2% from about 6.5 on). This excerpt belongs to a sample that is enriched for the highest values.

Consider ACCTAC, for which the “relative kcat/Km” value stood at 3.44 ± 1.2 under setting [1], 4.53 ± 0.77 under setting [2] and 5.77 ± 2.1 under setting [3].
For CTATAC, the “relative kcat/Km” value is, setting by setting: under setting [1], 3.79 ± 0.8; under setting [2], 3.82 ± 0.28; under setting [3], 5.86 ± 1.7.
For GTCATT, the “relative kcat/Km” value was 4.45 ± 1.6 under setting [1], 5.21 ± 2 under setting [2] and 8.08 ± 4 under setting [3].
With ACATCG, the “relative kcat/Km” value runs as follows: under setting [1], 1.31 ± 1.1; under setting [3], 1.61 ± 0.095.
Take GCCCAT: the “relative kcat/Km” value is 3.07 ± 2.2 under setting [1], 3.36 ± 0.14 under setting [2] and 5.4 ± 1.5 under setting [3].
As for ACGCGA, the “relative kcat/Km” value is 2.19 ± 0.79 under setting [1], 1.29 ± 0.1 under setting [2] and 2.07 ± 0.28 under setting [3].
As to CTCAGG, the “relative kcat/Km” value under setting [1] was found to be 1.96 ± 1.2, the “relative kcat/Km” value under setting [2] worked out at 1.21 ± 0.29 and the “relative kcat/Km” value under setting [3] was determined as 2.45 ± 0.18.
For ATTTTT the same measures were 2.48 ± 0.92, 2.63 ± 0.22 and 3.89 ± 1.3.
For the sequence GGACGG, under setting [3], the “relative kcat/Km” value was 0.782 ± 0.17.
TACTTG: the “relative kcat/Km” value reads like this: under setting [2], 0.792 ± 0.45; under setting [3], 2.68 ± 1.1.
With TTCTAT, the “relative kcat/Km” value is, setting by setting: under setting [1], 5.38 ± 0.96; under setting [2], 7.59 ± 1.6; under setting [3], 10.5 ± 4.7.
Taken in the same sequence, the figures for TCGTCT were 3 ± 0.94, 2.99 ± 1.4 and 4.35 ± 1.2.
Taken in the same sequence, the figures for CGCGAA were 2.89 ± 0.49, 3.39 ± 1.2 and 4.94 ± 1.5.
Consider CTACTT, for which the “relative kcat/Km” value was 2.09 ± 0.14 under setting [1], 2.2 ± 0.49 under setting [2] and 2.49 ± 0.63 under setting [3].
For TTTTGC the same measures were 3.65 ± 1.3, 4.42 ± 1.1 and 6.61 ± 2.8.
Taken in the same sequence, the figures for ATCAGA were 3.76 ± 2, 4.59 ± 0.2 and 7.03 ± 1.9.
For GGCGCC the same measures were 2.72 ± 2.1, 2.21 ± 0.42 and 3.06 ± 0.78.
TGAAAG: the “relative kcat/Km” value is, setting by setting: under setting [2], 1.15 ± 0.57; under setting [3], 2.65 ± 0.8.
CCGGTA: the “relative kcat/Km” value under setting [1] worked out at 1.49 ± 0.78 and the “relative kcat/Km” value under setting [2] came to 1.25 ± 0.69.
Turning to GTCCAC, the “relative kcat/Km” value runs as follows: under setting [1], 5.04 ± 1.9; under setting [2], 6.06 ± 1.1; under setting [3], 8.78 ± 3.9.
As to ACTCAC, the “relative kcat/Km” value is, setting by setting: under setting [1], 2.6 ± 1.1; under setting [2], 2.87 ± 0.13; under setting [3], 4.43 ± 1.7.
Regarding ACCCAT, the “relative kcat/Km” value turned out to be 2.43 ± 0.83 under setting [1], 2.95 ± 0.91 under setting [2] and 5.63 ± 2.4 under setting [3].
For CTCGTC the same measures were 2.68 ± 0.76, 3.41 ± 0.98 and 5.19 ± 2.
For CTGTTA the same measures were 2.76 ± 1.4, 1.44 ± 1.1 and 2.19 ± 0.06.
On to ACGGGT, for which, under setting [3], the “relative kcat/Km” value was 1.35 ± 0.62.
Same read-out and setting: next, TACCGG: 1.29 ± 0.22.
Take GACTCG: the “relative kcat/Km” value under setting [1] stood at 1.8 ± 1.4, the “relative kcat/Km” value under setting [2] was 1.87 ± 0.13 and the “relative kcat/Km” value under setting [3] amounted to 3.21 ± 0.58.
As to ACCGGC, the “relative kcat/Km” value under setting [1] is 1.08 ± 0.83.
Regarding TACAGG, the “relative kcat/Km” value under setting [3] was found to be 1.7 ± 0.63.
Turning to TTATGC, the “relative kcat/Km” value turned out to be 3.22 ± 0.63 under setting [1], 4.29 ± 0.74 under setting [2] and 6.16 ± 2.8 under setting [3].
Turning to TGGGGT, the “relative kcat/Km” value under setting [3] came out at 1.83 ± 0.45.
On to ACAGCG, for which the “relative kcat/Km” value under setting [3] is 1.17 ± 0.16.
CCACCC: the “relative kcat/Km” value under setting [1] was found to be 2 ± 0.12, the “relative kcat/Km” value under setting [2] came out at 1.27 ± 0.51 and the “relative kcat/Km” value under setting [3] came to 2.49 ± 0.73.
Taken in the same sequence, the figures for CCATCT were 2.12 ± 1.5, 1.53 ± 1.1 and 2.64 ± 0.42.
For the sequence CAAGCT, the “relative kcat/Km” value was 1.48 ± 1.3 under setting [1], 0.905 ± 0.4 under setting [2] and 1.37 ± 0.37 under setting [3].
Turning to AAAATC, the “relative kcat/Km” value under setting [1] worked out at 2.07 ± 0.94, the “relative kcat/Km” value under setting [2] is 1.14 ± 0.28 and the “relative kcat/Km” value under setting [3] was 1.37 ± 0.15.
As to CAGCTT, the “relative kcat/Km” value is, setting by setting: under setting [1], 2.22 ± 1.1; under setting [2], 1.55 ± 0.38; under setting [3], 2.33 ± 0.38.
For TTCCCC the same measures were 3.49 ± 1.7, 4.17 ± 0.71 and 5.59 ± 1.9.
GTCACA: the “relative kcat/Km” value under setting [1] was determined as 3.73 ± 1.8, the “relative kcat/Km” value under setting [2] is 4.78 ± 1.1 and the “relative kcat/Km” value under setting [3] came to 7.01 ± 2.5.
TTTAAA: the “relative kcat/Km” value under setting [1] amounted to 3.37 ± 1.6, the “relative kcat/Km” value under setting [2] amounted to 3.88 ± 0.2 and the “relative kcat/Km” value under setting [3] turned out to be 5.35 ± 2.1.
Taken in the same sequence, the figures for GGCACT were 1.99 ± 1.6, 1.75 ± 0.28 and 2.89 ± 1.2.
For the sequence CGTTAG, the “relative kcat/Km” value was determined as 2.87 ± 1.6 under setting [1], 2.22 ± 0.3 under setting [2] and 4 ± 1.2 under setting [3].
For AACTAG the same measures were 3.36 ± 2.5, 2.8 ± 0.61 and 3.95 ± 1.3.
Taken in the same sequence, the figures for ATTTAC were 4.31 ± 1.7, 4.75 ± 0.58 and 6.43 ± 2.2.
Taken in the same sequence, the figures for GTCACC were 3.43 ± 0.98, 4.83 ± 0.44 and 6.98 ± 2.7.
In the case of TTATAT, the “relative kcat/Km” value reads like this: under setting [1], 4.62 ± 2; under setting [2], 5.95 ± 0.72; under setting [3], 8.54 ± 4.
For TTCCGG the same measures were 1.74 ± 1.5, 0.738 ± 0.38 and 1.68 ± 0.19.
Take TTGCGG: the “relative kcat/Km” value runs as follows: under setting [1], 0.933 ± 0.76; under setting [2], 0.256 ± 0.11; under setting [3], 1.14 ± 0.22.
Taken in the same sequence, the figures for CATTGC were 3.51 ± 1.1, 4.2 ± 0.93 and 5.82 ± 2.3.
For AACCCG, the “relative kcat/Km” value under setting [3] was 0.785 ± 0.38.
Turning to CCCTCT, the “relative kcat/Km” value came out at 2.96 ± 0.6 under setting [1], 3.23 ± 0.81 under setting [2] and 3.9 ± 0.73 under setting [3].
In the case of TGGAGT, the “relative kcat/Km” value under setting [3] is 1.17 ± 1.1.

Values taken from the supplement of paper PMC9433436.
